# Data reported in PubChem BioAssay (NCI).
# About 83,000 compounds went through this panel and 20% of them were active in at least one assay; those are over-represented in the sample as a whole.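 Testing used 96-well plates and a 48-hour single-concentration exposure. Example: -40 means 40% of the starting cells died.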 The source made the active and inactive calls. How the source made its calls: active means growth percent below 10; inactive means the rest.
# Tested on: MDA-MB-468 breast
# Test: NCI-60 one-dose screen, 48 h (100 = growth as untreated, 0 = no growth, -100 = all killed)
# Conditions: 10 µM unless noted
row,SMILES,growth
1,O=c1c2cc(-c3ccc(F)cc3F)ccc2n(Nc2ccccc2)c(=O)n1-c1cccc(C(F)(F)F)c1,-10.4% (active)
2,Nc1c(C(=O)Nc2cccc(Br)c2)sc2nc3c(cc12)C(=O)CCC3,32.1% (inactive)
3,CC[C@H]1OC(=O)[C@H](C)[C@@H](O[C@H]2C[C@@](C)(OC)[C@@H](O)[C@H](C)O2)[C@H](C)[C@@H](O[C@@H]2O[C@H](C)C[C@H](N(C)C)[C@H]2O)[C@](C)(OC)C/C(C)=C2/O[C@@]1(C)C=C2C,-73.7% (active)
4,O=C(Nc1cccc(F)c1)c1cc(=O)[nH]c2cc(Br)ccc12,55.3% (inactive)
5,C/C(=N\NC(=S)N1CCCC1)c1ccccn1,-31.9% (active)
6,Oc1ccc(-c2nc(-c3ccc4oc5ccc(-c6[nH]c(-c7ccc(O)cc7)nc6-c6ccccc6)cc5c4c3)c(-c3ccccc3)[nH]2)cc1,6.14% (active)
7,N#Cc1nc(-c2cccc(Br)c2)cc(-c2ccc(Nc3nc(N4CCCCC4)nc(N4CCCCC4)n3)cc2)c1N,-26.3% (active)
8,Oc1ccc2ccccc2c1/C=N\Nc1ccccn1,-19.3% (active)
9,NC(=O)[C@@H]1CC2CCC1C2 (stereo partly drawn),99.4% (inactive)
10,COc1ccc(/C=C/C(=O)c2ccc(Nc3ncnc4ccccc34)cc2)cc1OC,60.7% (inactive)
11,O=S1(=O)CCC(N(/N=C/c2ccco2)c2ccccc2)C1 (stereo not drawn),108% (inactive)
12,NC(N)=NC(N)=NCCCc1ccco1,107% (inactive)
13,O=C1c2ccc3c4c(ccc(c24)C(=O)N1CCCNCc1ccccc1F)C(=O)N(CCCNCc1ccccc1F)C3=O,-95.1% (active)
